Experimental data: the supplement of paper PMC7411054
Counter-ions that a name gives are not always drawn.

Tests used:
Details in all cases: treatment time: 24 h
A549-ACTB-RAB5A [1] = test: lowest phenotypically active concentration; higher = less potent
Method in brief: (§1)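 Four wells per concentration (0.3, 1, 3 or 9 µM) were treated for 24 h in each of fifteen gene-edited reporter lines from A549, HepG2 and WPMY1 cells, then imaged live. After normalising live-cell features to solvent control wells, deviation was defined as ≥3 of 4 wells lying past the 95th percentile of control Euclidean distances. Reproducibility was defined as a median replicate Pearson correlation above the 95th percentile of non-replicates. Both had to hold for phenotypic activity.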

A549-CANX-COX4 [2] = test: as above
Method in brief: as §1

A549-GM130-SQSTM1 [3] = test: as above
Method in brief: as §1

A549-TUBA1B-RELA [4] = test: as above
Method in brief: as §1

A549-ACTB-RAB5A [5] = test: phenotypically active (imaging signature differs from DMSO and reproducible) at any of 0.3-9 uM (binary (1 = active, 0 = inactive)); higher = active
Method in brief: as §1

A549-CANX-COX4 [6] = test: as above
Method in brief: as §1

A549-GM130-SQSTM1 [7] = test: as above
Method in brief: as §1

A549-TP53BP1-CLTA [8] = test: as above
Method in brief: as §1

A549-TUBA1B-RELA [9] = test: as above
Method in brief: as §1

HepG2-ACTB-RAB5A = test: as above
Method in brief: as §1

HepG2-CANX-COX4 = test: as above
Method in brief: as §1

HepG2-GM130-SQSTM1 = test: as above
Method in brief: as §1

HepG2-TP53BP1-CLTA = test: as above
Method in brief: as §1

HepG2-TUBA1B-RELA = test: as above
Method in brief: as §1

WPMY1-ACTB-RAB5A = test: as above
Method in brief: as §1

WPMY1-CANX-COX4 = test: as above
Method in brief: as §1

WPMY1-GM130-SQSTM1 = test: as above
Method in brief: as §1

WPMY1-TP53BP1-CLTA = test: as above
Method in brief: as §1

WPMY1-TUBA1B-RELA = test: as above
Method in brief: as §1

A549-TP53BP1-CLTA [10] = test: lowest phenotypically active concentration; higher = less potent
Method in brief: as §1

CC[C@]12C=CCN3CC[C@]4(C(=C(C(=O)OC)C1)Nc1ccccc14)[C@@H]32 [Tabersonine dichlorhydrate]
inactive: phenotypically active (A549-TP53BP1-CLTA [8]) 0
9 µM: lowest phenotypically active concentration (A549-ACTB-RAB5A [1]) | lowest phenotypically active concentration (A549-CANX-COX4 [2]) | lowest phenotypically active concentration (A549-GM130-SQSTM1 [3]) | lowest phenotypically active concentration (A549-TUBA1B-RELA [4])
active: phenotypically active (A549-ACTB-RAB5A [5]) 1 | phenotypically active (A549-CANX-COX4 [6]) 1 | phenotypically active (A549-GM130-SQSTM1 [7]) 1 | phenotypically active (A549-TUBA1B-RELA [9]) 1 | phenotypically active (HepG2-ACTB-RAB5A) 1 | phenotypically active (HepG2-CANX-COX4) 1 | phenotypically active (HepG2-GM130-SQSTM1) 1 | phenotypically active (HepG2-TP53BP1-CLTA) 1 | phenotypically active (HepG2-TUBA1B-RELA) 1 | phenotypically active (WPMY1-ACTB-RAB5A) 1 | phenotypically active (WPMY1-CANX-COX4) 1 | phenotypically active (WPMY1-GM130-SQSTM1) 1 | phenotypically active (WPMY1-TP53BP1-CLTA) 1 | phenotypically active (WPMY1-TUBA1B-RELA) 1

O=C(NCCN1CCC2(CC1)C(=O)NCN2c1cccc(F)c1)c1ccc(F)c(F)c1 [ML 298 hydrochloride]
3 µM: lowest phenotypically active concentration (A549-ACTB-RAB5A [1]) | lowest phenotypically active concentration (A549-TUBA1B-RELA [4])
inactive: phenotypically active (HepG2-CANX-COX4) 0 | phenotypically active (WPMY1-TP53BP1-CLTA) 0
9 µM: lowest phenotypically active concentration (A549-CANX-COX4 [2]) | lowest phenotypically active concentration (A549-GM130-SQSTM1 [3]) | lowest phenotypically active concentration (A549-TP53BP1-CLTA [10])
active: phenotypically active (A549-ACTB-RAB5A [5]) 1 | phenotypically active (A549-CANX-COX4 [6]) 1 | phenotypically active (A549-GM130-SQSTM1 [7]) 1 | phenotypically active (A549-TP53BP1-CLTA [8]) 1 | phenotypically active (A549-TUBA1B-RELA [9]) 1 | phenotypically active (HepG2-ACTB-RAB5A) 1 | phenotypically active (HepG2-GM130-SQSTM1) 1 | phenotypically active (HepG2-TP53BP1-CLTA) 1 | phenotypically active (HepG2-TUBA1B-RELA) 1 | phenotypically active (WPMY1-ACTB-RAB5A) 1 | phenotypically active (WPMY1-CANX-COX4) 1 | phenotypically active (WPMY1-GM130-SQSTM1) 1 | phenotypically active (WPMY1-TUBA1B-RELA) 1

N#CC(C#N)=NNc1ccc(OC(F)(F)F)cc1
active: phenotypically active (A549-ACTB-RAB5A [5]) 1 | phenotypically active (A549-CANX-COX4 [6]) 1 | phenotypically active (A549-GM130-SQSTM1 [7]) 1 | phenotypically active (A549-TP53BP1-CLTA [8]) 1 | phenotypically active (A549-TUBA1B-RELA [9]) 1 | phenotypically active (HepG2-ACTB-RAB5A) 1 | phenotypically active (HepG2-CANX-COX4) 1 | phenotypically active (HepG2-GM130-SQSTM1) 1 | phenotypically active (HepG2-TP53BP1-CLTA) 1 | phenotypically active (HepG2-TUBA1B-RELA) 1 | phenotypically active (WPMY1-ACTB-RAB5A) 1 | phenotypically active (WPMY1-CANX-COX4) 1 | phenotypically active (WPMY1-GM130-SQSTM1) 1 | phenotypically active (WPMY1-TP53BP1-CLTA) 1 | phenotypically active (WPMY1-TUBA1B-RELA) 1
9 µM: lowest phenotypically active concentration (A549-ACTB-RAB5A [1]) | lowest phenotypically active concentration (A549-CANX-COX4 [2]) | lowest phenotypically active concentration (A549-TP53BP1-CLTA [10])
3 µM: lowest phenotypically active concentration (A549-GM130-SQSTM1 [3]) | lowest phenotypically active concentration (A549-TUBA1B-RELA [4])

CN1CCC2=C[C@H](O)[C@H]3OC(=O)c4cc5c(cc4[C@H]3[C@@H]21)OCO5 [Hippeastrine hydrobromide]
inactive: phenotypically active (A549-CANX-COX4 [6]) 0 | phenotypically active (A549-GM130-SQSTM1 [7]) 0 | phenotypically active (A549-TP53BP1-CLTA [8]) 0 | phenotypically active (A549-TUBA1B-RELA [9]) 0 | phenotypically active (HepG2-ACTB-RAB5A) 0 | phenotypically active (HepG2-GM130-SQSTM1) 0 | phenotypically active (HepG2-TP53BP1-CLTA) 0 | phenotypically active (HepG2-TUBA1B-RELA) 0 | phenotypically active (WPMY1-ACTB-RAB5A) 0 | phenotypically active (WPMY1-CANX-COX4) 0 | phenotypically active (WPMY1-GM130-SQSTM1) 0 | phenotypically active (WPMY1-TP53BP1-CLTA) 0 | phenotypically active (WPMY1-TUBA1B-RELA) 0
active: phenotypically active (A549-ACTB-RAB5A [5]) 1 | phenotypically active (HepG2-CANX-COX4) 1
9 µM: lowest phenotypically active concentration (A549-ACTB-RAB5A [1])
